Records with an inconclusive call do not appear. A number with no mark means an inactive call. Calls of active or inactive are those of the source. Calls come from the whole dose curve; as a rule, active = well fitted inhibition curve with a large enough effect; inconclusive = small, poorly fitted or top-dose-only effect; inactive = no such curve, though single readings can be large or run the other way.
Assay: qHTS assay for measurement of the activity of small molecule inhibitors on Zika virus induced Caspase-3 activity in human iPSC derived neural progenitor cells (hNPCs) (AID 1224857); note: nearly all actives have a fitted effect of over 65% in size
Details: hNPCs ZIKV-induced caspase-3/7, Caspase-Glo luminescence, 6 h; series mostly up to 45.7 µM; activity change, negative = inhibition: at the top concentration
Description: National Center for Advancing Translational Sciences [NCATS]
Johns Hopkins University School of Medicine
Increase in the Caspase-3 activity indicates an activation of apoptosis cell death pathway caused by Zika virus infection in certain types of neuronal cells including human neural progenitor cells (hNPCs), astrocytes, and astrocytoma cell line (SNB-19). This cell-based caspase-3 activity assay measures the increased caspase-3 activity in the human iPSC derived neural progenitor cells (hNPCs) after a 6-hour Zika virus infection with a luminescence readout. A decrease in the luminescence signal in this assay by small molecule treatment indicates an inhibitory effect of that small molecule on the Zika virus induced caspase-3 activity that may correlate with its effect on reduction of Zika virus caused cell death.
The medium for hNPCs consists of DMEM/F12, N2 supplement (ThermoFisher, Cat.# 17502048), NEAA (ThermoFisher, Cat. # 11140050), 2 ug/ml heparin, 2 uM cyclopamine, and B27 (ThermoFisher, Cat. # 17504044). A Caspase-Glo 3/7 assay kit (catalog number G8092; Promega, Madison, WI) was used to detect caspase-3 activity induced by Zika virus infection in human cells. The reagent mixture was reconstituted as described in the protocol from the manufacturer. Polystyrene tissue culture treated and PDL coated white plates were obtained from Greiner Bio-One (Monroe, NC). Cells were seeded in 384- or 1536-well assay plates and cultured at 37 C with 5% CO2 for 16 to 20 hours. The typical cell seeding density in the 1536-well plate assay is 350 cells/well in 3 ul medium for hNPCs in tissue culture treated plates. Compounds were added to cells and incubated for one hour before addition of ZIKV solution to cells (2 FFU/cell). After incubation at 37 C with 5% CO2 for 6 hours, the reagent mixture of Caspase-Glo 3/7 assay kit was added to each well, followed by incubation at room temperature for 30 minutes. The luminescence intensity of the assay plates was measured using a ViewLux plate reader (PerkinElmer). Data were normalized by using the cell-containing wells without ZIKV as a negative control (0% induction of caspase 3/7 activity) and wells containing ZIKV infected cells (Caspase-3 activity induced) as a positive control (100% induction of caspase 3 activity). The percentage inhibitions of the increased Caspase-3 activity by small molecule inhibitors were then calculated.
Potency is the fitted concentration of half-maximal effect.

Going from Cc1c(O)cccc1C(=O)N[C@@H](CSc1ccccc1)[C@H](O)CN1C[C@H]2CCCC[C@@H]2C[C@@H]1C(=O)NC(C)(C)C to Cc1nnc(C(C)C)n1C1C[C@H]2CC[C@@H](C1)N2CC[C@H](NC(=O)C1CCC(F)(F)CC1)c1ccccc1 (stereo not given in full), the “activity change, negative = inhibition” value rises from 9.62% to 36.7%.

First: O=C(Nc1cccc(Br)c1)c1cccc(S(=O)(=O)N2CCCCCC2)c1
Second: CNC(=O)c1ccc2cc(C3(O)CCn4cncc43)ccc2c1 (stereo not given)
The “activity change, negative = inhibition” value of the first is lower: -11.1% for the first, 23% for the second.

First: O=C(O)CCC(C(=O)O)N1C(=O)c2ccccc2C1=O (stereo not given)
Second: O=C(O)C(O)Cc1ccc(O)c(O)c1 (stereo not given)
The “activity change, negative = inhibition” value of the first is lower: 0.192% for the first, 10.4% for the second.

Compared with O=C(O)c1c(Cl)c(Cl)c(Cl)c(Cl)c1-c1c2cc(I)c(=O)c(I)c-2oc2c(I)c(O)c(I)cc12, CO[C@H]1C=CO[C@@]2(C)Oc3c(C)c(O)c4c(O)c(c5c(c4c3C2=O)NC2(CCN(CC(C)C)CC2)N=5)=NC(=O)C(C)=CC=C[C@H](C)[C@H](O)[C@@H](C)[C@@H](O)[C@@H](C)[C@H](OC(C)=O)[C@H]1C is higher in “activity change, negative = inhibition” value: -24.8% for the first, -0.864% for the second.

First: CC(C)n1nc(-c2ccc3oc(N)nc3c2)c2c(N)ncnc21
Second: Nc1ncnc2c1ncn2[C@@H]1O[C@H](CO)C[C@@H]1O
The “activity change, negative = inhibition” value of the first is higher: 45.6% for the first, -9.57% for the second.

Going from CC1(C)S[C@H]2[C@H](NC(=O)[C@@H](N)c3ccc(O)cc3)C(=O)N2[C@@H]1C(=O)O to C[C@]12CC[C@@H]3c4ccc(O)cc4CC[C@H]3[C@H]1C[C@@H](O)[C@H]2O, the “activity change, negative = inhibition” value rises from 1.39% to 14.5%.

First: Nc1nc(Cl)nc2c1ncn2[C@@H]1O[C@H](COP(=O)(O)OP(=O)(O)OP(=O)(O)O)C(O)[C@H]1O (stereo not given in full)
Second: OC[C@H]1O[C@@H](Oc2cc(O)cc(C=Cc3ccc(O)cc3)c2)[C@H](O)[C@@H](O)[C@H]1O
The “activity change, negative = inhibition” value of the first is higher: 3.89% for the first, -12.2% for the second.

Compared with COCCCCC(=NOCCN)c1ccc(C(F)(F)F)cc1, COCCOC(=O)C1=C(C)NC2=C(C(=O)CC(c3ccccc3OC)C2)C1c1cccc(O)c1 (stereo not given) is higher in “activity change, negative = inhibition” value: -25.6% for the first, 7.5% for the second.

Compared with O=C(NC1CCOCC1)c1ccc(-c2cc(-c3cn[nH]c3-c3ccccn3)ccn2)cc1, Cn1cc(C=C2C(=O)Nc3cccnc32)c2ccccc21 is lower in “activity change, negative = inhibition” value: 22.3% for the first, -1.53% for the second.

Compared with Cc1cccc(Nc2nc(-c3ccncc3)cs2)c1, COc1ccc(-n2c(C)c([N+](=O)[O-])c3ccc(O)cc32)cc1 is higher in “activity change, negative = inhibition” value: -12.6% for the first, 2.24% for the second.

First: CCCCCCCCCCCC1=C(O)C(=O)C=C(O)C1=O
Second: CCOC(=O)C1=C(N)Oc2ccc(Br)cc2C1C(C#N)C(=O)OCC (stereo not given)
The “activity change, negative = inhibition” value of the first is lower: -36.5% for the first, 131% for the second.

First: O=C(NCc1ccncc1)C12C[C@H]3C[C@@H](C1)CC(c1ccc(Cl)cc1)(C3)C2
Second: Cn1c(N2CCCCS2(=O)=O)nc(C(=O)NCc2ccc(F)cc2)c(O)c1=O
The “activity change, negative = inhibition” value of the first is lower: -2.64% for the first, 39% for the second.

Compared with COc1ccc(C2CC(c3ccccc3)=NN2c2ccc(S(N)(=O)=O)cc2)cc1 (stereo not given), COc1cc(N2CCC(N3CCN(C)CC3)CC2)ccc1Nc1ncnc(Nc2ccccc2S(=O)(=O)C(C)C)n1 is higher in “activity change, negative = inhibition” value: 1.57% for the first, 23.8% for the second.

First: C=C1C(=O)OC2C=C(C)CCC=C(C)CCC12 (stereo not given)
Second: C[C@]12CCC3c4ccc(O)cc4CCC3C1CCC2=O (stereo not given in full)
The “activity change, negative = inhibition” value of the first is higher: 2.13% for the first, -12.2% for the second.

In the case of NC(=O)NN=Cc1ccc([N+](=O)[O-])o1, the “activity change, negative = inhibition” value is reported as -26.5%.

With CC(C(=O)O)c1ccc(-c2ccccc2)c(F)c1 (stereo not given) the Potency was 16.6 µM (active).
In the case of O=C1C[C@@H](c2ccc(O)cc2)Oc2cc(O)cc(O)c21, the Potency is reported as 18.7 µM (active).
In the case of O=c1cc(-c2ccccc2)oc2cc(O)cc(O)c12, the Potency is reported as 20.9 µM (active).
For CCN(CC)CCOC(=O)c1ccc(N)cc1, the Potency was “inactive”.
In the case of Cc1cccc(C)c1OCC(C)N (stereo not given), the Potency is reported as “inactive”.
In the case of CC(=O)N[C@@H](CS)C(=O)O, the Potency is reported as “inactive”.
For O=C1NC(=O)C(=Cc2ccc3nccnc3c2)S1, the Potency was 14.4 µM (active).
For O=C1C(Cl)=C(NCCN2CCOCC2)C(=O)c2ncccc21, the Potency was 2.35 µM (active).
In the case of CC(=NNC(=S)N1CCC1)c1ccccn1, the Potency is reported as 16.6 µM (active).
In the case of O=C1NC(=O)C(c2ccccc2)(c2ccccc2)N1, the Potency is reported as “inactive”.
With OC[C@@H](O)[C@H](O)[C@H](O)[C@@H](O)CO the Potency was “inactive”.

Source: PubChem BioAssay (NCATS)
